Assay outcomes: PubChem BioAssay, National Center for Advancing Translational Sciences (NCATS)
Compounds with a hit are over-represented: about 2.4% of the library has one in this group of screens.
AmpC inh det: Promiscuous and Specific Inhibitors of AmpC Beta-Lactamase (assay with detergent) | P00811 | purified AmpC, nitrocefin hydrolysis with detergent | Potency, µM (series often up to 28.7 µM), for inactives: top-dose activity change, negative = inhibition | actives 0.09% (n = 71,000) | AID 584, 2007; active = well fitted curve in the direction sought with a large enough effect; inconclusive = small, poorly fitted or top-dose-only effect; also: % is scaled to controls: 0 for no effect and ±100 for the full control effect
Target sequence (P00811 whole entry, looked up): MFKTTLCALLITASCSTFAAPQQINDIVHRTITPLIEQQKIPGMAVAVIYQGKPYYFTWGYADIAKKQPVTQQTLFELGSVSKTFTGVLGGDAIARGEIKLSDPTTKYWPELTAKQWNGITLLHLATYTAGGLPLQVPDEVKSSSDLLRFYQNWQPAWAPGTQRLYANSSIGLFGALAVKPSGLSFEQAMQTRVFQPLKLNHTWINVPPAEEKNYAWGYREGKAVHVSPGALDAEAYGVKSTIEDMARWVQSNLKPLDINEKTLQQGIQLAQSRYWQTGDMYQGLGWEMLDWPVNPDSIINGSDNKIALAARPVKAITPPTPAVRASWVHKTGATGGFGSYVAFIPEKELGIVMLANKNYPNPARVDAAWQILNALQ
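E. coli AmpC (5.3 nM) in 20 mM phosphate pH 7.0 with 0.01% Triton X-100, preincubated 15 min RT with compound; nitrocefin (2 uL of 800 uM stock) hydrolysis followed by 480 nm absorbance every 20 s over 4 min.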
AmpC inh no det: Promiscuous and Specific Inhibitors of AmpC Beta-Lactamase (assay without detergent); AmpC nitrocefin hydrolysis, absorbance 480 nm, no detergent; actives 1.8% (n = 71,000); AID 585, 2007; Potency, µM (highest dose often 28.7 µM), for the others: top-dose activity change, negative = inhibition; P00811; also: % of control where 0% means no effect
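AmpC, 20 mM phosphate pH 7.0; 15 min cpd preinc, RT; start with nitrocefin (800 uM stock); A480 kinetic read, 20 s intervals, 4 min. No-enzyme wells = negative control.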
Prx2 Sm inh: Schistosoma Mansoni Peroxiredoxins (Prx2); S. mansoni Prx2 activity coupled to TGR/GSH (TGR is thioredoxin glutathione reductase), NADPH fluorescence loss, qHTS; Potency, µM; actives 0.07% (n = 65,000); AID 448, 2006
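Enzyme mix: 100 uM NADPH, 25 nM TGR, 700 uM GSH, 50 nM Prx2 in 100 mM phosphate pH 7.4, 10 mM EDTA, 0.01% Tween-20. 15 min RT with compound; NADPH/GSH added, H2O2 starts reaction; NADPH fluorescence read 8 min.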
LT uptake inh: qHTS Assay for Anthrax Lethal Toxin Internalization. Potency, µM (doses to about 40 µM), without a hit: at the top dose activity change, negative = inhibition, actives largely listed as inhibitors. actives 0.67% (n = 70,000). AID 912, 2007. Cells, anthrax lethal toxin internalization, FRET ratio (460/530); also: % is scaled to controls: 0 for no effect and ±100 for the full control effect; nearly all actives have a fitted effect of over 50% in size
* hit, by the source's call; ? = inconclusive; / = no result given; [ ] = dose if it differs, or a comment. Unless noted, calls follow the shape of the full dose curve. Potency is read from the fitted curve at half-maximal effect.

SMILES	AmpC inh det	AmpC inh no det	Prx2 Sm inh	LT uptake inh
COc1ccc(S(=O)(=O)Cc2ccc(C(=O)N3CCc4ccccc4C3)o2)cc1	6%	3.2µM*[single pt active]	>57	-14%
CCOC(=O)N1CCN(c2c(Nc3ccc4c(c3)OCCO4)c(=O)c2=O)CC1	13%	4µM*[single pt active]	>57	?
COc1ccc(N(CC(=O)N2CCc3ccccc3C2)S(=O)(=O)c2c(C)[nH]c(=O)[nH]c2=O)cc1	11%	4µM*[single pt active]	>57	14%
COC(=O)c1cc(-c2ccc(OC)c(OC)c2)n[nH]1	-3%	3%	>57	-13%
COCCCNC(=O)c1cc2c(-c3ccc(Cl)cc3)nn(C)c2s1	6%	143%	>57	-14%
COc1ccc(O[C@H]2C=C[C@@H](c3ccccc3)O[C@H]2COC(=O)CC/C(C)=N\OC[C@@H](O)COCc2ccco2)cc1	/	/	/	-3%[8 µM]
CCOc1ccc(-n2c(Cc3cc(=O)[nH]c(=O)[nH]3)nnc2SCC)cc1	15%	3%	>57	-9%
COc1nc(Nc2ccc3c(c2)OCO3)nc(OC)n1	11%	4µM*[single pt active]	>57	-1%
CCNc1ncc2nc(-c3ccc(Cl)cc3)c(=O)n(Cc3ccc(F)cc3)c2n1	-3%	0%	>57	?
Cc1ccnc(SCC(=O)Nc2oc(-c3ccccc3)c(-c3ccccc3)c2C#N)n1	-2%	?	>57	?
COc1ccc(-c2nc3cnc(N4CCNCC4)nc3n(C)c2=O)cc1	4%	56%	>57	?
COc1ccc(-c2cc(C(F)(F)F)nc(S(=O)(=O)CCC(=O)N3CCOCC3)n2)cc1	4%	67%	>57	?
COc1ccccc1CNc1nc(-c2ccc3c(c2)OCO3)nc2ccccc12	11%	?	>57	13µM*
O=c1[nH]c(=O)n([C@@H]2C[C@H](O)[C@H](CO)O2)cc1C(F)(F)F	0%[12.8 µM]	-9%[12.8 µM]	>57	-9%[3.58 µM]
COc1ccc(S(=O)(=O)Cc2ccc(C(=O)N3CCC(C(N)=O)CC3)o2)cc1	5%	6%	>57	9%
OC[C@@H](O)[C@@H](O)[C@@H](O)[C@@H](O)c1nc2ccc(Cl)cc2[nH]1	-2%[5.75 µM]	7%[5.75 µM]	>57	?
CCOc1ccccc1NC(=O)CCC(=O)Nc1ccc2nc(N3CCN(C)CC3)cc(C)c2c1	0%	100%	>57	13µM*
CCc1ccc(C2CC(=O)N3CN(c4ccccc4)CSC3=C2C#N)cc1 (configuration not stated)	7%	20µM*[single pt active]	>57	-13%
c1ccc(-c2nnc(N3CCN(c4ccccn4)CC3)c3ccccc23)cc1	-4%	39%	>57	10µM*
N#C[C@H](Cc1ccc(O)cc1)c1ccc(O)cc1	1%	-11%	>57	?
Nc1nc(-c2ccco2)nc(N2CCCCC2)n1	2%	0%	>57	10%
COc1ccc(NC(=O)[C@H](CCS(C)(=O)=O)N2Cc3ccccc3C2=O)c(OC)c1	16%	4µM*[single pt active]	>57	7%
CCOC(=O)C1CCCN(c2c(N3CCc4ccccc4C3)c(=O)c2=O)C1 (configuration not stated)	12%	4µM*[single pt active]	>57	18%
S=C=Nc1cccc(C2(N3CCCCC3)CCCCC2)c1	1%	27%	>57	13µM*
CC(=NCC(=O)O)c1ccccc1	-4%[5.75 µM]	0%[5.75 µM]	>57	-4%[8 µM]
SMILES	AmpC inh det	AmpC inh no det	Prx2 Sm inh	LT uptake inh
CCCN(CCC)CCCNC(=O)c1cc2c(=O)n(C)c3ccccc3c2n1C	17%	18%	>57	3.2µM*
O=C1c2ccccc2C(=O)c2c(Nc3cc4c5c(ccc6c7ccc8c9c(cc(Nc%10cccc%11c%10C(=O)c%10ccccc%10C%11=O)c(c3c56)c97)-c3ccccc3C8=O)C(=O)c3ccccc3-4)cccc21	-5%[5.75 µM]	-9%[5.75 µM]	>57	1%[8 µM]
CCn1ccnc1C(O)c1cccc(OC)c1OC (configuration not stated)	12%	4µM*[single pt active]	>57	-9%
CCOC(=O)C1=C(C)Nc2nnnn2C1c1ccc(OC)c(Br)c1 (configuration not stated)	6%	4µM*[single pt active]	>57	-3%
Cc1c(C)c2cc(Cl)c(O)c(CN(C)C)c2oc1=O	0%	-1%	/	11%
O=C(Cc1cc(=O)[nH]c(=O)[nH]1)NCC1CCCO1 (configuration not stated)	9%	71%	>57	4µM*
O=C(Nc1ccc(O)cc1)C1CC=CCC1 (configuration not stated)	7%	13µM*[single pt active]	>57	-1%
